Hit rate of the full screen: of about 340,000 compounds, about 930 (0.27%) were called active. The entries come from a sample that favours actives as a whole. A number with no mark means an inactive call.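 The calls were made as follows: active = inhibition above the screen-wide average of all tested compounds plus 3 SD (cut at about 25% in these data); inactive = the rest.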
molecular target: Platelet-activating factor acetylhydrolase IB subunit alpha1 (Homo sapiens) (UniProt Q15102); experiment: inhibition of PAF acetylhydrolase 1B subunit 3 – biochemical, fluorescence polarization, human, primary screen (AID 492972); conditions: recombinant PAFAH1B3, FP-rhodamine probe, at 3.39 µM, active compounds read high;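 also: 0% = enzyme with DMSO only and 100% = wells lacking PAFAH1B3 protein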
Sequence (Q15102 whole entry, looked up): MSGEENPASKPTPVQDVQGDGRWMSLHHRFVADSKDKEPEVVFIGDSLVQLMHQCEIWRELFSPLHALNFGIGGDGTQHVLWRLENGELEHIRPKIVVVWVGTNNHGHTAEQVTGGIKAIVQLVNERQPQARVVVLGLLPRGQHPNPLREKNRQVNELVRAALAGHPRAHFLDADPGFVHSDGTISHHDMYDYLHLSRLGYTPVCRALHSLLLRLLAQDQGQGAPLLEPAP

Going from CN(C(=O)c1cccc(NC(=O)Cc2cccc(NC(=O)C3CCCN(C(=O)C4CC4)C3)c2)c1)C1CCC1 (centres undefined) to CC(C)(C)OC(=O)N1CCC(C(=O)Nc2cccc(C(=O)NCCc3ccccc3)c2)CC1, the inhibition falls from 1.82% to -4.3%.

Compared with Cc1c2cnn(CC(=O)NCc3ccccn3)c(=O)c2c(C)n1Cc1ccc(Cl)cc1, O=C(NCCc1ccccc1)Oc1ccc(Cl)cc1 is higher in inhibition: 0.23% for the first, 2.38% for the second.

Compared with N#C/C=C1\Sc2ccccc2C(=O)N1CC(=O)N1CCN(S(=O)(=O)c2ccccc2)CC1, Cc1ccc(C)c(S(=O)(=O)N2CCN(C(=O)Nc3ccccc3)CC2)c1 is lower in inhibition: 5.99% for the first, 3.11% for the second.

Compared with Fc1c(F)c(C(F)(F)F)c(F)c(F)c1N1CCN(c2ccc3nnc(C(F)(F)F)n3n2)CC1, O=C(Nc1ccccc1Cl)N1CCN(c2ccc3nncn3n2)CC1 is lower in inhibition: 6.38% for the first, 2.34% for the second.

Going from COc1ccccc1C(C)NC(=O)Cc1ccsc1 (centres undefined) to CCC(=O)NCc1cc(-c2nn(C)c(=O)c3ccccc23)ccc1OC, the inhibition falls from 4.64% to -3.52%.

Compared with O=C(Nc1cccn(Cc2ccccc2Cl)c1=O)NC1CCCCC1, CCN1C(=O)[C@H]2[C@@H](c3ccc(SC4CCCCC4)c(OC)c3)N[C@@](Cc3ccccc3)(C(=O)OC)[C@H]2C1=O is higher in inhibition: -6.16% for the first, -5.41% for the second.

First: CC(NC(=O)COc1cccnc1[N+](=O)[O-])c1ccc(Cl)cc1Cl (centres undefined)
Second: CCOC(=O)CNC(=O)CSc1ncccc1-c1nc2ccccc2[nH]1
The inhibition of the first is higher: 9.45% for the first, -4.22% for the second.

Compared with CCCCN=C1C([N+](=O)[O-])=CC=C2C1=NC1(CCCCC1)N2O, O=C(CN1C(=O)NC2(CCCCCC2)C1=O)Nc1ccc([N+](=O)[O-])cc1 is lower in inhibition: 7.2% for the first, 7% for the second.

First: CC(C)c1ccc(-c2nn[nH]n2)cc1
Second: CCC(C(=O)Nc1ccc(C(C)C)cc1)c1ccccc1 (centres undefined)
The inhibition of the first is higher: 5.47% for the first, -2.07% for the second.

Going from Cc1ccc(S(=O)(=O)N2CCN(C(=O)Cc3sc(C)nc3-c3ccc(F)cc3)CC2)c(C)c1 to CC(=O)c1c(C)[nH]c(C(=O)N2CCN(S(=O)(=O)c3ccc(F)c(F)c3)CC2)c1C, the inhibition falls from 4.17% to 0.06%.

Compared with N#Cc1c(-c2ccc(Cl)cc2)c2c([nH]c1=S)CCCC2, CCc1ccc(OCC(=O)NCC(c2ccc(Cl)cc2)N2CCCCC2)cc1 (centres undefined) is lower in inhibition: 2.52% for the first, 1.46% for the second.

First: O=C(c1cc2cc(Br)cc(Br)c2oc1=O)N1CCOCC1
Second: O=C(Nc1ccc(CN2CCOCC2)cc1)c1cc(Cl)ccc1Cl
The inhibition of the first is lower: 0.41% for the first, 7.42% for the second.

First: CC(NC(=O)c1ccccc1)C(=O)Nc1ccccc1 (centres undefined)
Second: CSCCC(NC(=O)COc1ccccc1)C(=O)Nc1ccc(C)cc1 (centres undefined)
The inhibition of the first is higher: 3.87% for the first, 3.02% for the second.

First: O=C1C=C(NS(=O)(=O)c2ccccc2)C(=O)c2ccccc21
Second: Cc1ccc(S(=O)(=O)NNC(=O)Nc2cccc3ccccc23)cc1
The inhibition of the first is higher: 13.3% for the first, 3.24% for the second.

Compared with CN1CCN(C(=O)c2cnn(-c3ccccc3)c2NC(=O)c2ccc([N+](=O)[O-])cc2)CC1, CCOC(=O)c1ccc(-c2ccc(C(=O)Nc3cccnc3)o2)cc1 is lower in inhibition: 6.79% for the first, -6.74% for the second.

Compared with OCCNc1nc2ccccc2n1-c1ncnc2sc3c(c12)CCC3, Cn1ncc2c(Nc3cccc4ccccc34)ncnc21 is lower in inhibition: 10.6% for the first, -1.17% for the second.

Compared with CCN(CC(=O)Nc1c(F)cccc1F)C(=O)c1cnc(C)cn1, CCn1ncc(C2=NOC(C(=O)Nc3ccccc3C(=O)OC)C2)c1C (centres undefined) is higher in inhibition: -0.64% for the first, 9.12% for the second.

First: COC(=O)C1=C(C)N(C)C(=O)NC1c1ccc([N+](=O)[O-])o1 (centres undefined)
Second: CCOC(=O)C1=C(CN2CCc3ccccc32)NC(=O)NC1c1cc(C)ccc1C (centres undefined)
The inhibition of the first is higher: 0.98% for the first, 0.4% for the second.

Compared with COc1ccc(N2CCN(C3CCCCC3NS(=O)(=O)c3ccccc3)CC2)cc1 (centres undefined), CN(Cc1ccccc1)C(=O)C1CCCN(c2ncnc3c2nc2n3CCCCC2)C1 (centres undefined) is lower in inhibition: 7.46% for the first, 3.41% for the second.

Going from Cc1ccc(F)cc1NC(=O)Cc1nn(C)c(=O)c2ccccc12 to Cc1ccc(C)c(NC(=O)COC(=O)CSc2ccccc2)c1, the inhibition rises from -8.34% to 1.73%.

First: Cn1ncc2c(N3CCCCC3)nc(NCCCO)nc21
Second: Cc1nnc(SCCCn2c(N3CCCCC3)nc3c2c(=O)[nH]c(=O)n3C)s1
The inhibition of the first is higher: 8.53% for the first, 5.57% for the second.

First: Cc1cccnc1CCNC(=O)C1CCC(=O)N(Cc2cccc(F)c2)C1 (centres undefined)
Second: O=C1c2cccc(OCC(=O)N3N=C(c4cccs4)CC3c3ccc(F)cc3)c2CCN1Cc1ccccc1 (centres undefined)
The inhibition of the first is lower: 2.19% for the first, 3.19% for the second.

Going from Cc1ccc(CNS(=O)(=O)c2ccc3c(c2)N(C)CCO3)cc1 to Cc1ccc(S(=O)(=O)N2CCN(C)CC2)cc1, the inhibition falls from 8.72% to 2.98%.

Going from CC(=O)Nc1ccccc1OC(C)C(=O)N1CCC(C)CC1 (centres undefined) to O=C(CN1CCN(C(=O)c2ccco2)CC1)Nc1ccc(Cl)c(C(F)(F)F)c1, the inhibition rises from 1.25% to 8.31%.

Compared with CN(C)CCN=c1cc(-c2ccccc2)oc2ccc(Cl)cc12, COc1cc(CNCCN(C)C)ccc1OCc1c(F)cccc1Cl is higher in inhibition: 5.11% for the first, 7.89% for the second.

Compared with Cc1cc2cc3c(N)[nH]nc3nc2cc1C, Cc1ccc(N=C2NC(=O)/C(=C/C=C/c3ccco3)S2)cc1C is lower in inhibition: 5.34% for the first, -1.25% for the second.

First: COc1ccc(S(=O)(=O)N2CCOCC2)cc1NC(=O)Cc1coc2cc(C)ccc12
Second: COc1ccc(C)cc1S(=O)(=O)N(CC(=O)Nc1cccc([N+](=O)[O-])c1)c1ccc(C)cc1
The inhibition of the first is higher: 9.79% for the first, -21.3% for the second.

Going from O=C(NCc1cccnc1)c1ccc(CS(=O)(=O)c2ccc(Br)cc2)o1 to O=C(NCc1ccccc1)C(c1cccnc1)N(C(=O)c1csnn1)c1ccc(F)cc1 (centres undefined), the inhibition rises from 2.95% to 4.83%.

Going from CN(CC(=O)NCc1ccc2c(c1)OCO2)CC(=O)Nc1ccc(F)c(F)c1F to CC(Sc1nncs1)C(=O)NCc1ccc2c(c1)OCO2 (centres undefined), the inhibition falls from 7.36% to 4.2%.

Going from CCCCNC(=O)N(O)C1N(/N=C/c2ccccc2O)C(=S)SC1(C)C (centres undefined) to CCC(C)N1C(=S)SC(C)(C)C1N(O)C(=O)NC1CCCCC1 (centres undefined), the inhibition rises from -1.86% to 3.27%.

First: CC1CCCC(NC(=O)COC(=O)[C@@H]2CC(O)CN2S(=O)(=O)c2ccc3c(c2)OCCO3)C1C (some centres undefined)
Second: O=C(COC(=O)c1cccnc1Cl)NC12CC3CC(CC(C3)C1)C2
The inhibition of the first is lower: -2.21% for the first, 16.2% for the second.

First: COc1cc(OC)cc(-c2c(C#Cc3ccsc3)c3cc(-c4ccc(SC)cc4)ccc3n2C)c1
Second: Cc1ccc(N2C(=O)S/C(=C/c3cn(C)c4ccccc34)C2=O)cc1
The inhibition of the first is higher: 11.8% for the first, 1.18% for the second.

First: CC/C(=N\NC(=O)c1c(C)nc2ccccn12)c1ccc(Cl)cc1
Second: Cc1ccc(-c2noc(CNC(=O)c3ccoc3C)n2)cc1
The inhibition of the first is lower: 2.04% for the first, 7.91% for the second.

Compared with O=C(CN1C(=O)NC2(CCCCCC2)C1=O)NC1CC1, COCCNC(=S)N1CCC(NC(=O)C23CC4CC(CC(C4)C2)C3)CC1 is lower in inhibition: 8.06% for the first, 7.45% for the second.

First: CCCc1nc(N)nc2c1C(=O)CC(C)(C)C2
Second: CCSC(C)CC1C/C(=N/O)c2c(C)noc2C1 (centres undefined)
The inhibition of the first is lower: 3.91% for the first, 4.48% for the second.

First: CN(C)C(=O)CCc1ccc2c3c([nH]c2c1)[C@]1(C)[C@@H](C(=O)N2CCOCC2)C[C@H](CC(=O)NCCc2ccccn2)C(=O)N1CC3
Second: COc1ccc(N(CC(=O)NCC2CCCO2)C(=O)CCC(=O)Nc2nccs2)c(OC)c1 (centres undefined)
The inhibition of the first is higher: 12.3% for the first, 2.48% for the second.

First: CN(C)[C@@H]1C(=O)C(C(N)=O)=C(O)[C@@]2(O)C(=O)C3=C(O)c4c(O)ccc(Cl)c4[C@@H](O)[C@H]3C[C@@H]12
Second: O=C(Nc1nccs1)C1CCN(S(=O)(=O)c2ccc(Cl)c(C(F)(F)F)c2)CC1
The inhibition of the first is higher: 11% for the first, 7.86% for the second.

First: CC1=Nn2c(nnc2-c2ccccc2)SC1
Second: COc1ccccc1-c1nnc2n1N=C(c1ccc(OC(F)F)c(OCC3CC3)c1)CS2
The inhibition of the first is higher: 6.68% for the first, -0.82% for the second.

With CC(=O)N(C1=C(Cl)C(=O)c2ccccc2C1=O)c1ccc(C(=O)O)cc1 the inhibition was 39% (active).
For CCCC1OC23CCCCC2C(C#N)(C#N)C1(C#N)C(=N)O3 (centres undefined), the inhibition was 27.8% (active).
In the case of O=C1Nc2c(Br)cc(Br)cc2C1(O)N1CCOCC1 (centres undefined), the inhibition is reported as 38% (active).
In the case of O=C(NC1=CC(=O)c2ccccc2C1=O)c1ccccc1, the inhibition is reported as 28.6% (active).
For COC(=O)C1=C(C)NC2=C(C(=O)c3ccccc32)C1c1ccc(-c2ccc(C(=O)O)cc2)o1 (centres undefined), the inhibition was 46.5% (active).
In the case of Cc1c(-c2nn(C)c(=O)c3ccccc23)oc2ccc(F)cc2c1=O, the inhibition is reported as 37.7% (active).
With Cc1ccc(C)c(NC(=O)NNC(=O)c2ccc3ccccc3c2O)c1 the inhibition was 39.8% (active).
CCCCNC(=O)N(O)C1N(/N=C/c2ccc(N(C)C)cc2)C(=S)SC1(C)C (centres undefined) was tested, and the inhibition was 40.5% (active).
Cc1cccc(N=C2NC(=O)/C(=C/c3cn(C)c4ccccc34)S2)c1 was tested, and the inhibition was 31.3% (active).
With C=C1c2c(Cl)ccc(O)c2C(O)=C2C(=O)[C@]3(O)C(O)=C(C(N)=O)C(=O)[C@@H](N(C)C)[C@@H]3[C@@H](O)C12 (some centres undefined) the inhibition was 32.6% (active).
c1coc(-c2nc3nc4ccccc4n3nc2-c2ccco2)c1 was tested, and the inhibition was 41.5% (active).
In the case of COc1ccc(C2=Nn3c(nnc3-c3ccccc3OC)SC2)cc1OC1CCCC1, the inhibition is reported as 38.3% (active).
In the case of CCN(CC)CCCC(C)n1c2nc(=O)[nH]c(=O)c-2nc2cc(Cl)ccc21 (centres undefined), the inhibition is reported as 57.6% (active).
